HT1080 IDH1KD tx = qHTS for induction of synthetic lethality in tumor cells producing 2HG: qHTS for the HT-1080-IDH1KD cell line. HT-1080 IDH1 knockdown viability, ATP luminescence, 48 h. Potency, µM (highest dose often 46.1 µM), actives largely listed as cytotoxic. 360,000 tested, 2% active
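IDH1KD HT-1080 cells, 750/well, RPMI + 5% FBS; compound pinned after 2 h settling; 48 h, 37 °C; CellTiter-Glo luminescence; % activity normalised to DMSO and no-cell wells; curves fitted, classed by r2 and efficacy.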
KB-V1 cytotox = qHTS assay for MDR1-selective chemotherapeutics: Primary screen using the drug-selected MDR subline cells KB-V1; KB-V1 MDR cells viability, CellTiter-Glo, 72 h; Potency, µM (top dose mostly 46.1 µM), most hits filed as cytotoxic; 400,000 tested, 3.4% active; note: nearly all actives have a fitted effect of over 60% in size
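Potencies derive from concentration-effect curves fitted to normalized luminescence (CellTiter-Glo) of KB-V1 cells treated for 72 h at 37 degrees C in phenol-red-free DMEM containing 10% FBS.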
DT40 TDP1 CPT = qHTS for Inhibitors of human tyrosyl-DNA phosphodiesterase 1 (TDP1): qHTS in cells in presence of CPT. Potency, µM (doses to about 46.2 µM), actives largely listed as inhibitors. 420,000 tested, 12% active. AID 686979, 2013. chicken DT40 Tdp1-/-;hTDP1 cells + 20 nM CPT, ATP luminescence, 48 h; note: nearly all actives have a fitted effect of over 55% in size
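Chicken DT40 Tdp1-/- cells complemented with human TDP1, 400 cells/well, exposed to compounds plus 20 nM camptothecin for at least 48 h at 37 C; viability read as ATP content by CellTiter-Glo luminescence.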
KB-3-1 cytotox = qHTS assay for MDR1-selective chemotherapeutics: Primary screen using the parental adenocarcinoma cell KB-3-1. KB-3-1 viability, CellTiter-Glo ATP luminescence, 72 h. Potency, µM (titrated, usually from 46.1 µM), usual class: cytotoxic. 400,000 tested, 1.4% active; note: nearly all actives have a fitted effect of over 60% in size
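Luminescent ATP read-out (CellTiter-Glo) measures survival of drug-naive KB-3-1 cells after 72 h compound exposure at 37 °C. Titration series was screened from lowest to highest concentration, with DMSO vehicle plates as background controls.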
HT1080-NT tox = qHTS for induction of synthetic lethality in tumor cells producing 2HG: qHTS for the HT-1080-NT fibrosarcoma cell line; HT-1080-NT fibrosarcoma viability, CellTiter-Glo ATP luminescence, 48 h; 360,000 tested, 1.6% active; Potency, µM (titrated, usually from 46.1 µM), hits mostly cytotoxic; AID 686970, 2013;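 note: NT is the 2HG producing partner of a matched IDH1 knockdown line; nearly all actives have a fitted effect of over 55% in size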
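Read-out is CellTiter-Glo luminescence after 10 minutes at room temperature, following 48 hours' compound treatment of HT-1080-NT cells (750 cells/well, RPMI, 5% FBS, 37 degrees C).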
TDP1 cell noCPT = qHTS for Inhibitors of human tyrosyl-DNA phosphodiesterase 1 (TDP1): qHTS in cells in absence of CPT | DT40 Tdp1-/- hTDP1 cells, no CPT, ATP luminescence, 48 h | Potency, µM (highest dose often 46.2 µM), usual class: inhibitors | 420,000 tested, 15% active | AID 686978, 2013; note: nearly all actives have a fitted effect of over 55% in size
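Stably hTDP1-transfected Tdp1-null chicken DT40 cells were treated with library compounds minus camptothecin and grown for at least 48 hr at 37 °C, after which cellular ATP was quantified by luminescence.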
Numbers stand for hits; – = inactive; ? = inconclusive; · = no result shown; [ ] = remark or other dose. Shown are actives, neighbours in structure and some others; about 19% of the full set was active somewhere. Calls come from the whole dose curve; as a rule, active = well fitted curve in the direction sought with a large enough effect; inconclusive = small, poorly fitted or top-dose-only effect, or another doubt; inactive = no such curve, though single readings can be large; an effect the other way counts as inactive or inconclusive.

SMILES	HT1080 IDH1KD tx	KB-V1 cytotox	DT40 TDP1 CPT	KB-3-1 cytotox	HT1080-NT tox	TDP1 cell noCPT
CCCOc1c(OC)cccc1C1CC(=O)Nc2cc3c(cc21)OCCO3 (stereo not drawn)	?	?	?	?	?	13µM
O=C(NCCc1ccccc1)C(=O)NCC(c1cccs1)S(=O)(=O)c1cccs1 (stereo not drawn)	·	–	16µM	–	·	?
C=CCNc1oc(-c2ccc(OC)cc2)nc1C#N	–	–	16.4µM	–	–[9.24 µM]	?
Cc1ccc(-c2cc(C(=O)N/N=C/c3ccoc3)c3ccccc3n2)cc1	?	–	?	–	–	?
COc1ccc(Br)cc1CNC(=O)CCc1cn(Cc2ccc(C)cc2)c2ccccc12	·	·	?	·	·	23µM
CCOC(=O)c1c(NC(=O)C2COc3ccccc3O2)sc(C(C)=O)c1C (stereo not drawn)	–[9.24 µM]	–	7.31µM	–	–	6.51µM
CCOC(=O)c1c(C)oc2nc(C)nc(N3CCN(c4cc(Cl)ccc4C)CC3)c12	·	?	4.6µM	–	·	21µM
COC(=O)CSc1nc2c(cnn2-c2ccc(F)cc2)c(=O)[nH]1	–	–	–	–	–	–
COc1ccc(CNC(=O)C2CCN(S(=O)(=O)N3CCC(C)CC3)CC2)c(OC)c1	–	?	?	–	–	?
Cc1ccc(-c2cnc3c(Nc4cccc(OC(F)(F)C(F)F)c4)nccn23)cc1	?	–	23µM	–	–	16µM
CC(=O)N1CCC2(CC1)OC(=O)C(C)=C2C(=O)NCc1cccc(Cl)c1	·	–	–	–	·	–
O=C(Nc1ccncc1)c1cc(-c2cccc(Br)c2)nc2ccccc12	?	?	?	21µM	?	?
CCNC(=O)C1(C)CCN1C(=O)CCc1cccc(Cl)c1 (stereo not drawn)	–	–	–	?	–	–
Cc1c(NC(=O)Nc2ccc(Cl)c(Cl)c2)sc2nc3n(c(=O)c12)CCC(C)CC3 (stereo not drawn)	·	–	5.2µM	?	·	8.2µM
COc1cccc(-c2cncnc2Nc2ccc(F)cc2)c1	·	·	–	·	·	–
CCc1sc(NC(=O)c2cc3ccccc3oc2=O)nc1-c1cccs1	–	–	–	–	–	?
COc1ccc(C2CC(C(F)(F)F)n3nc(C(=O)O)c(Br)c3N2)cc1 (stereo not drawn)	–	–	–	–	–	–
Cc1nc(S(=O)(=O)c2ccc(Cl)cc2)nc2c1CCC2	–	14.6µM	–	–	–	–
Cc1ccc(N/C(N)=N/c2nc(CSc3nnc(C)s3)cc(=O)[nH]2)c(C)c1	4.1µM	?	0.65µM	2.3µM	2.6µM	0.82µM
Cn1c(=O)cc(SCC(=O)N2CCN(c3ccccc3)CC2)c2ccccc21	–	–	16µM	–	–	?
Cc1ccccc1C(=O)N1CCc2ccccc2C1	–	–	–	–	–	–
O=C(NCC(=O)N(c1ccc(F)cc1)C(C(=O)NCC1CCCO1)c1ccccc1)c1ccco1 (stereo not drawn)	–	–	–	–	–	–
COc1ccc(CC(=O)N/N=C/c2cc(Br)cs2)cc1OC	–	?	–	–	–	?
CC(=O)Nc1ncc(Cc2cc(Cl)ccc2Cl)s1	–	–	–	–	–	?
COc1cc(/C=N/Nc2nc(Nc3ccc(C)cc3)nc(-n3nc(C)cc3C)n2)cc(OC)c1OC	2.8µM	?	4.6µM	–	4.5µM	2.9µM
SMILES	HT1080 IDH1KD tx	KB-V1 cytotox	DT40 TDP1 CPT	KB-3-1 cytotox	HT1080-NT tox	TDP1 cell noCPT
CC1(O)CC(c2ccc(Cl)cc2)=NN1C(=O)c1ccc([N+](=O)[O-])cc1 (stereo not drawn)	16µM	?	21µM	?	10µM	18µM
C=Cc1ccc(CSc2nc(-c3ccccc3Cl)nc3c2Cc2c(CO)cnc(C)c2O3)cc1	·	–	?	–	·	?
CCCOc1ccc(C(=O)N2CCCc3ccccc32)cc1	–	?	?	–	–	–
Cc1cccc(N2CCN(S(=O)(=O)c3c(C(=O)N4CCCCC4)c(C)n(C)c3C)CC2)c1C	–	–	?	–	–	?
CN1N=C(/C=C/c2ccccc2)CCC1=O	–	–	–	–	–	–
Cc1cc(S(=O)(=O)Nc2nc(CN3CCOCC3)nc3sc4c(c23)CCC4)ccc1F	–	?	?	–	–	26µM
COc1ccccc1CN1CC[C@@]2(CCCN(C(=O)c3cccc(F)c3)C2)C1	·	·	–	·	·	–
CCc1nc2ccc(C(=O)Nc3cccc(NS(C)(=O)=O)c3)cn2c1N(C)CCCc1ccccc1	?	–	?	–	?	?
CN(Cc1cccc(Cl)c1)C(=O)C1CCC(=O)N(C2CC2)C1 (stereo not drawn)	–	–	–	–	–	–
CC(=O)NCCNC(=O)CCCc1nnc2n(C)c(=O)c3sccc3n12	·	?	–	–	·	–
COc1ccc(-c2nnc(NC(=O)c3ccc(S(=O)(=O)N4CCc5ccccc5C4)cc3)o2)cc1	–	10µM	4.47µM	?	?	4.47µM
CNc1nnc(Sc2ncccc2[N+](=O)[O-])s1	–	–	8.2µM	–	–	16µM
C[n+]1ccccc1N1CCN(c2ccccc2Cl)CC1	–	–	23µM	21µM	–	?
COCC#Cc1ccc2c(c1)O[C@@H](CN(C)S(=O)(=O)c1cccc(F)c1)[C@@H](C)CN([C@H](C)CO)S2(=O)=O	–	–	?	–	–	18µM
COC(=O)[C@@H](Cc1c[nH]c2ccccc12)NC(=O)C1CCCN(S(=O)(=O)c2ccc(C)cc2)C1 (stereo partly drawn)	–	–	–	–	–	–
O=C(O)c1ccccc1N/N=C/C1=C(N2CCOCC2)C(=C\c2ccccc2)/CC1	–	–	21µM	–	–	12µM
Cc1cc2c(=O)c(C(=O)c3ccncc3)cn(CC(=O)Nc3cccc(C)c3C)c2cc1C	·	·	–	·	·	–
CCCn1nc(C(=O)NC2CC2)c2ccccc2c1=O	–	–	–	–	–[9.24 µM]	–
CN(Cc1ccccc1)S(=O)(=O)c1cccc(C(=O)O)c1	–	–	–	–	–	–
CCOC(=O)c1c(C)oc2ncnc(N3CCN(c4ccccc4F)CC3)c12	·	–	18µM	–	·	13µM
O=C1NC(c2ccccc2)Nc2c1sc(=S)n2-c1ccccc1 (stereo not drawn)	–	?	–	–	–	6.51µM
Cc1ccc(Nc2nnc(-c3ccc(C)c(S(=O)(=O)N4CCOCC4)c3)c3ccccc23)cc1	·	–	16µM	–	·	10µM
COc1ccc(-c2cc(-c3ccc(O)cc3)nc(N)c2C#N)cc1	–	–	?	–	–	23.1µM
COc1cccc(CNC(=O)c2ccc(NS(=O)(=O)c3ccc4[nH]c(=O)[nH]c4c3)cc2)c1	–	–	–	–	–	–

From PubChem BioAssay
